Screen size: about 16,000 compounds; about 40 (0.2%) were called active. Inconclusive results (about 1%) are left out. The sample as a whole holds a higher share of actives than the screen did. Some structures have more than one record in an assay (separate samples or runs), and their calls can disagree. Values without a mark were called inactive. The call rests on the fitted dose curve; in most records, active means well fitted activation curve with a large enough effect; inconclusive means small, poorly fitted or top-dose-only effect, or another doubt; inactive means no such curve, though single readings can be large or run the other way. Residues, ends and D or L forms follow the SMILES beside them.

The results in this text go back to PubChem BioAssay AID1645887 (National Center for Advancing Translational Sciences (NCATS), 2021).
On the % scale 0 is the no-effect control and ±100 the full control effect; potency means the concentration at half of the fitted maximal effect.

Chain of Rap guanine nucleotide exchange factor 4 (Homo sapiens) (Q8WZA2 whole entry, looked up): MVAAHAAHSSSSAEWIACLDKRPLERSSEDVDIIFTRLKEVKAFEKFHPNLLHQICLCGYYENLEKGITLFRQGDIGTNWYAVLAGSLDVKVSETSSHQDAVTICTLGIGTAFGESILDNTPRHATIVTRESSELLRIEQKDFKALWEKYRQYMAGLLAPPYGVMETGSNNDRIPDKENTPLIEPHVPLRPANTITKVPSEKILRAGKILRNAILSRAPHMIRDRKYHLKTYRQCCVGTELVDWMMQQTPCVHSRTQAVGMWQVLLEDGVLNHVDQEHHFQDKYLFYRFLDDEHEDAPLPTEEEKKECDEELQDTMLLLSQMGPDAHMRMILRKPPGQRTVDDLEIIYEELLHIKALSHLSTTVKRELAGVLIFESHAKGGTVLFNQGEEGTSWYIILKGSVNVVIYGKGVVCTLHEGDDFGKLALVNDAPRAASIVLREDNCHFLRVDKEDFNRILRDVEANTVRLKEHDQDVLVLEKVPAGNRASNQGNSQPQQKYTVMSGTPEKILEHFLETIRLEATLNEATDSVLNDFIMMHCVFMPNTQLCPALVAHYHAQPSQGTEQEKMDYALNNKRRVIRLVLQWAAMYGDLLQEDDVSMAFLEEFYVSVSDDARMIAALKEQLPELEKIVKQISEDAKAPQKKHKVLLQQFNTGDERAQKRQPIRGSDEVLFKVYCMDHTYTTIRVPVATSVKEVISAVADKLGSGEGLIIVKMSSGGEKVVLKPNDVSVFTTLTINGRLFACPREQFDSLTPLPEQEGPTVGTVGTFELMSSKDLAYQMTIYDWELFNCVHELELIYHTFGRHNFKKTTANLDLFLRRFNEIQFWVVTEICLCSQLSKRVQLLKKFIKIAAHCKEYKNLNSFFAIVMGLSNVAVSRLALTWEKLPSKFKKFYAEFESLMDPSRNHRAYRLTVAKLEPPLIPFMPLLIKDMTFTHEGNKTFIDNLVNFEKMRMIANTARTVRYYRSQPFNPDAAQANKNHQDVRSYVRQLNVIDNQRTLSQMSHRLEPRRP

This test deals with Rap guanine nucleotide exchange factor 4 (Homo sapiens) (UniProt Q8WZA2). In words: Validation qHTS for agonist of cAMP-regulated guanine nucleotide exchange factor 4 (EPAC2).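 On activation: exchange makes BODIPY-GDP fluorescence drop when released from Rap1B; series mostly up to about 150 µM.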 The conditions noted are these: EPAC2 Rap1B BODIPY-GDP exchange, fluorescence; activation: active compounds read high. The source says:
Principle Investigator: Xiaodong Cheng Ph.D.
The University of Texas Medical Branch, […], TX
In multi-cellular eukaryotic organisms, the effects of cAMP are transduced by two ubiquitously-expressed intracellular cAMP receptors, the classic protein kinase A/cAMP-dependent protein kinase (PKA/cAPK) and the more recently discovered exchange protein directly activated by cAMP/cAMP-regulated guanine nucleotide exchange factor (EPAC/cAMP-GEF). Both PKA and EPAC are ubiquitously expressed in all tissues, and an increase in intracellular cAMP levels will lead to the activation of both PKA and EPAC. Therefore, careful dissections of the individual role and relative contribution of EPAC and PKA within the overall cAMP signaling in various model systems are critical for further elucidating the mechanism of cAMP signaling. To date no EPAC-specific antagonists and agonist, as well as isoform-specific agonists have been reported, and developing EPAC-specific pharmacological probes to determine the physiological functions that EPAC play in the overall cAMP-mediated signaling remains a major challenge within the research field. Furthermore, identified regulators of EPAC may lead to new mechanism-based therapeutic strategies specifically targeting the EPAC / cAMP-signaling components as EPAC has been implicated to play important roles in major human pathological conditions such as diabetes, heart disease, and cancer.
This qHTS will be used to screen the Molecular Libraries Small Molecule Repository (MLSMR) as a concentration-titration series using the NCGC unique quantitative screening (qHTS) platform to find activators for EPAC1. In addition, this assay will also be used as a counterscreen for the EPAC2 qHTS. This fluorescent based assay is developed and validated for EPAC1 that measures exchange using EPAC effector Rap1 complex with BODIPY-GDP, a GDP analog with a tethered fluorophores. Activators are identified by monitoring the change in fluorescence signal as the exchanged free BODIPY-GDP has a reduced fluorescence compared to Rap1-bound BODIPY-GDP. Increase in signal (activation) is the desired outcome for the EPAC1 agonist while no activity in this assay is desired for the EPAC2 agonist counterscreen.
[1] de Rooij, J., Zwartkruis, F. J., Verheijen, M. H., Cool, R. H., Nijman, S. M., Wittinghofer, A., and Bos, J.L. (1998) Nature 396, 474-477.
Briefly, three uL of reagents (100 nM EPAC2, 250 nM RAP1B-BODIPY-GDP, 50 uM GDP) were dispensed into a 1536-well Greiner black solid-bottom medium binding assay plate. Controls and test compounds (23 nL) were transferred to the plate via a Kalypsys pin tool equipped with a 1536-pin array. The plates were centrifuged at 1,000 rpm for 15 seconds followed by 5 minute incubation at room temperature. The assay plates were read at 5 minute intervals for 30 minutes in the ViewLux plate reader using 480nm excitation and 540nm emission filters. The results were normalized to the agonist positive control of 6.5 mM cAMP.
In general terms: qHTS replaces the single test concentration by a dilution series.
On to `Cc1cccc(CN2Cc3cccc4c3[C@H](C=CC4)CC2=O)c1`, for which the activation was -35.8%.
Same read-out and setting: under `Cc1cnc(CNc2cc(-c3ccc(N(C)C)cc3)ncn2)cn1` stands -19.7%; under `Oc1cc(-c2nc3ccccc3s2)cc2c1OCCN(Cc1cccn1-c1ccccn1)C2`, 7.3%.
`CC(C)c1c(O)ccc2c1CCC1[C@@](C)(C=O)CCC[C@@]21C` (some centres undefined): the activation was 22.5%.
Consider `CN(C)c1ccc(/C=C/c2c3ccccc3nc3ccccc23)cc1`, for which the activation is -14.9%.
The same measure, in the same setting: under `COc1ccccc1-c1ccnc(-n2ncc(C(=O)NCc3cccnc3)c2C)n1` stands 8.95%.
For the compound `CCOC(=O)c1c[nH]c2cc(OCC(C)C)c(OCC(C)C)cc2c1=O`, the activation was -9.73%.
On to `CC(=O)NCC(=O)NCC1Cc2cc(C)cc(-c3ccccn3)c2O1` (centres undefined), for which the activation was 0.493%.
The same measure, in the same setting: with `COCC(=O)N1CCC[C@@]2(CCN(c3ccccn3)C2)C1` the figure was -5.3%; with `COc1cccc(-c2nc(N3CCN(C)CC3)c3ccccc3n2)c1`, -6.1%.
Same read-out and setting: with `Cc1cc(C)n2nc(C(=O)NCC3Cc4cccc(-c5ccc(S(C)(=O)=O)cc5)c4O3)cc2n1` (centres undefined) the figure was 2.37%; with `Cc1cnc(-n2ncc(C(=O)NCc3ccccn3)c2C2CC2)nc1-c1cccs1`, -5.87%; with `COc1cccc(Cn2c(=O)c(-c3ccc(F)cc3)nc3cnc(N4CCNCC4)nc32)c1`, 12.8%.
Same read-out and setting: under `CC(C)CCCC(C)C1CCC2C3C(=O)C=C4CC(O)CC[C@@]4(C)C3CC[C@@]12C` (some centres undefined) stands -16%; under `COC(=O)C1C(O)CC[C@H]2CN3CCc4c([nH]c5ccccc45)C3C[C@H]12` (some centres undefined), 2.5%.
As to `CCn1c(C)nc2cc(NS(=O)(=O)c3ccccc3)cc(C(=O)N3C[C@@H](C)O[C@@H](C)C3)c21`, the activation was -0.794%.
In the case of `Cc1nc(NCc2c(F)cccc2F)sc1-c1ccn(CCN2CCOCC2)n1`, the activation was -13.4%.
For the compound `CN1CCCC(CNC(=O)c2cnn(-c3ncc4c(n3)-c3ccccc3CC4)c2C2CC2)C1` (centres undefined), the activation is -10.8%.
With `CC[C@H]1OC(=O)[C@H](C)[C@@H](O[C@H]2C[C@@](C)(OC)[C@@H](O)[C@H](C)O2)[C@H](C)[C@@H](O[C@@H]2O[C@H](C)C[C@H](N(C)C)[C@H]2O)[C@](C)(O)C[C@H](C)C(=NOCOCCOC)[C@H](C)[C@@H](O)[C@]1(C)O`, the activation was -4.72%.
Same read-out and setting: under `COc1cccc(Nc2ncc3nc(C)c(=O)n(-c4ccccc4)c3n2)c1` stands -17%.
As for `Cc1cc2nc3c(=O)[nH]c(=O)nc-3n(CC(O)C(O)C(O)CO)c2cc1C` (centres undefined), the Potency was 89.1 µM (active).
As to `COC(=O)C1N[C@@H]([C@@H](NC(=O)COc2ccccc2)C(=O)Nc2ccc(OC)cc2)SC1(C)C` (some centres undefined), the activation was -24.1%.
`C=C1Cc2c(Cl)cc3[nH]c4c5c3c2[C@@]2(O)[C@@H]1C[C@@H]2C(C)(C)O[C@H]5[C@@H]1CC[C@@]2(O)[C@@]35O[C@@H]3[C@@H](O)[C@@H](C(=O)O)O[C@H]5CC[C@]2(C)[C@@]41C`: the activation was -9.97%.
As to `CNc1ccnc(-c2cccc(NS(C)(=O)=O)c2)n1`, the activation is 1.54%.
As to `Cc1c(C(=O)NCc2ccco2)cnn1-c1ncc2c(n1)-c1ccccc1CC2`, the activation is -0.162%.
On the same count and under the same terms, under `CC(C)CN1CCC2(CC1)CCN(C(=O)c1ccco1)CC2` stands -7.83%; under `CNS(=O)(=O)Cc1ccc2[nH]cc(CCN(C)C)c2c1`, -28%.
Turning to `COc1cc(/C(C)=C/c2ccccc2)c2c(c1)oc1ccccc12`, the activation was -19%.
Consider `CC(C)CC(NC(=O)CN)C(=O)NC(Cc1ccccc1)C(=O)O` (stereo not drawn) (H-Gly-Leu-Phe-OH; configuration not given here), for which the activation is -3.33%.
Take `CN(Cc1ccco1)c1ncnc2ccc(-c3ccccc3C(F)(F)F)cc12`: the activation is -4.16%.
`CC1(C)CCC2=C(O1)c1ccccc1C(=O)C2=O`: the Potency was 70.8 µM (active) and the activation is 17.8%.
Take `COCc1ccc(CN2CCOc3c(O)cc(-c4cc(C)c5ccc(F)cc5n4)cc3C2)o1`: the activation was 8.6%.
Still for that read-out and setting: with `CC[C@@H]1[C@H]2CCCC(=O)N3CC[C@@H](C[C@H]1O)[C@@H]23` the figure was -8.94%; with `Cc1cccc(N(C)C(=S)Oc2ccc3c(c2)CCC3)c1`, 13.3%; with `CC[C@@]1(O)C[C@H](O[C@H]2C[C@H](N(C)C)[C@H](O[C@H]3C[C@H](O)[C@H](O[C@H]4CCC(=O)[C@H](C)O4)[C@H](C)O3)[C@H](C)O2)c2c(cc3c(c2O)C(=O)c2c(O)cccc2C3=O)[C@H]1C(=O)OC`, 26%.
The same measure, in the same setting: with `O=C(Nc1ccc(C(F)(F)F)cc1[N+](=O)[O-])O[C@H]1[C@H](Cc2ccccc2)NS(=O)(=O)[C@H]2C[C@@H]3C=C[C@]12O3` the figure was -19.6%; with `CC(C)NC(=O)[C@@H]1C[C@@H](Sc2ccccn2)CN1C1CCN(C)CC1`, -0.85%.
On the same count and under the same terms, with `O=C1[C@H](Cc2ccccc2)NC/C=C\C[C@@H](c2ccc(Cl)cc2)N1Cc1ccccc1` the figure was -43%; with `N#Cc1ccccc1-c1ccc2ncnc(NCc3ccccc3)c2c1`, -0.93%.
For `CC(C)C(C)/C=C/C(C)C1CCC2C3=CCC4CC(=O)CC[C@@]4(C)C3CC[C@]21C` (some centres undefined), the activation is 0.449%.
The same measure, in the same setting: under `OCCN(CCO)c1ccc(/C=C/c2ccnc3ccccc23)cc1` stands -44.7%; under `Cc1c(C(=O)N(C)Cc2cscn2)sc2ncnc(NC[C@H]3CCc4ccccc4O3)c12`, -2.34%.
On to `CC(C)C[C@@H](CSc1ccccc1)N1CCN(C)CCC1=O`, for which the activation was -9.44%.
The same measure, in the same setting: under `COc1cc(N)c(N)cc1OC` stands -7.59%; under `COC(=O)C(O)C1C(C)(C)C(OC(C)=O)C2CC3=C4CC(=O)OC(c5ccoc5)[C@]4(C)CCC3[C@@]1(C)C2=O` (some centres undefined), -10.7%.
For `N#Cc1ccc(CN2CC[C@@]3(CCCN(C(=O)c4ccco4)C3)C2)cc1`, the activation is -12.3%.
`CC(N)(COP(=O)(O)O)C(=O)O` (centres undefined): the activation was 4.78%.
On to `CN1CCN(c2ncc3nc(-c4cn(C)c5ccccc45)c(=O)n(Cc4cccs4)c3n2)CC1`, for which the activation was -4.2%.
Regarding `O=C(c1cn(C2CCCN(Cc3cc(Cl)ccc3O)C2)nn1)N1CCCCC1` (centres undefined), the activation is -0.543%.
On the same count and under the same terms, under `Nc1ccc2nc[nH]c2c1` stands -7.36%.
On the same count and under the same terms, with `O=C(O)CCC(=O)OC[C@@H](NC(=O)C(Cl)Cl)C(O)c1ccc([N+](=O)[O-])cc1` (some centres undefined) the figure was -9.09%.
The same measure, in the same setting: under `CN(C)c1ncnc2ccc(-c3cccc(C#N)c3)cc12` stands -0.384%; under `Cc1cc2c(c(-c3cnccn3)c1)OC(CNC(=O)c1ccc(-n3nc(C)cc3C)cc1)C2` (centres undefined), -7.18%.
For the compound `CCN(CC)CCCC(C)Nc1c2ccc(Cl)cc2nc2ccc(OC)cc12` (centres undefined), the Potency is 89.1 µM (active).
Regarding `CC1(S(=O)(=O)O)CC(=O)c2ccccc2C1=O` (centres undefined), the activation is 3.25%.
`CC(=O)[C@]1(O)Cc2c(O)c3c(c(O)c2[C@@H](O[C@H]2C[C@H](N)[C@H](O)[C@H](C)O2)C1)C(=O)c1c(O)cccc1C3=O`: the Potency is 100 µM (active).
`FC(F)OC(Cl)C(F)(F)F` (centres undefined): the Potency is 31.6 µM (active).
As for `COc1cc(CN2CCOc3ccc(C(O)c4cccnc4)cc3C2)cc(OC)c1` (centres undefined), the activation was -13.6%.
Take `CSc1nnc(CNC(=O)c2c(-c3ccccc3)noc2C)n1-c1ccc(F)cc1`: the activation was -0.342%.
Turning to `CC[C@@]1(O)C(=O)OCc2c1cc1n(c2=O)Cc2cc3c(CN(C)C)c(O)ccc3nc2-1`, the Potency was 89.1 µM (active).
With `COc1ccc(C(=O)N2CCC3(CC2)c2ccccc2[C@@H](NC(=O)c2ccccn2)[C@@H]3OC)c(O)c1`, the activation is 3.44%.
On to `OC(c1cccnc1)c1ccc2c(c1)CN(Cc1cn(-c3ccccc3)nc1-c1ccccc1)CCO2` (centres undefined), for which the activation is -2.05%.
For `Cc1c(C(=O)NCCCc2ccncc2)cnn1-c1nccc(-c2ccccc2F)n1`, the activation is -21.1%.
In the case of `Cc1cc2c(c(-c3cnccn3)c1)OC(CNC(=O)c1cc(Cl)ccc1F)C2` (centres undefined), the activation was 5.25%.
Same read-out and setting: under `OC(C1=C/C(=C\c2ccncc2)c2ccccc21)c1ccncc1` (centres undefined) stands -21.2%; under `CCCCCCCCCC[n+]1ccc(/C=C/c2c[nH]c3ccccc23)c2ccccc21`, -5.9%.
Take `COc1ccc(-n2c(=O)c(-c3cccs3)nc3cnc(Nc4ccccc4)nc32)cc1`: the activation is -5.89%.
For the compound `Nc1cc(-c2ccncc2)c[nH]c1=O`, the Potency is 100 µM (active).
Take `N#CCCn1c(=O)c(-c2cccs2)nc2cnc(Nc3ccccc3)nc21`: the activation is -2.03%.
Still for that read-out and setting: with `Clc1ccc[n+](CCCCC[n+]2cccc(Cl)c2)c1` the figure was -27.9%.
The same measure, in the same setting: under `COc1cccc2c1C(=O)c1c(O)c3c(c(O)c1C2=O)C[C@@](O)(C(=O)CO)C[C@@H]3O[C@H]1C[C@H](N)[C@H](O[C@@H]2CCCCO2)[C@H](C)O1` stands 1.58%; under `COc1ncc2nc(C)c(=O)n(Cc3cccs3)c2n1`, -6.26%.
On to `COCC(=O)N1CCC2(CC1)CN(c1cccc(-c3ccccc3)c1)C2`, for which the activation is -17%.
On the same count and under the same terms, with `CO[C@H]1[C@H](NC(=O)c2ccsc2)c2ccccc2C12CCN(Cc1c(O)ccc3ccccc13)CC2` the figure was -7.57%; with `COc1ccccc1CNc1ccnc(-c2ccoc2)n1`, -10.4%; with `CC(=O)c1ccc(F)c(-c2cc(C)cc3c2OC(CNC(=O)C[C@@H]2C[C@@H](C)NC(=S)N2)C3)c1` (some centres undefined), -13.4%.
On to `CCOC(=O)CCC(=O)O[C@H]1C(O[C@@H]2C(C)[C@H](O[C@H]3C[C@@](C)(OC)C(O)C(C)O3)C(C)C(=O)OC(CC)[C@@](C)(O)C(O)[C@H](C)C(=O)C(C)C[C@]2(C)O)OC(C)CC1N(C)C` (some centres undefined), for which the activation was -16.2%.
The same measure, in the same setting: under `Cc1cccnc1-c1cccc2c1OC(CNC(=O)C(=O)c1ccccc1)C2` (centres undefined) stands -7.04%.
